Screening data from PubChem.
D2 PAM-1 – HTS Assay for Positive Allosteric Modulators of the Human D2 Dopamine Receptor: Primary Screen for Potentiators; D(2) dopamine receptor (Homo sapiens), P14416; HEK293 T-REx D2, calcium flux, EC20 dopamine potentiation; potentiation, % at 10 µM; 340,000 compounds, 0.34% hits; AID 485347, 2010;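 active means potentiation over 3 SD above the plate norm, cut at about 30% in these data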; further: 0% is about no effect
Target sequence (P14416 whole entry, looked up): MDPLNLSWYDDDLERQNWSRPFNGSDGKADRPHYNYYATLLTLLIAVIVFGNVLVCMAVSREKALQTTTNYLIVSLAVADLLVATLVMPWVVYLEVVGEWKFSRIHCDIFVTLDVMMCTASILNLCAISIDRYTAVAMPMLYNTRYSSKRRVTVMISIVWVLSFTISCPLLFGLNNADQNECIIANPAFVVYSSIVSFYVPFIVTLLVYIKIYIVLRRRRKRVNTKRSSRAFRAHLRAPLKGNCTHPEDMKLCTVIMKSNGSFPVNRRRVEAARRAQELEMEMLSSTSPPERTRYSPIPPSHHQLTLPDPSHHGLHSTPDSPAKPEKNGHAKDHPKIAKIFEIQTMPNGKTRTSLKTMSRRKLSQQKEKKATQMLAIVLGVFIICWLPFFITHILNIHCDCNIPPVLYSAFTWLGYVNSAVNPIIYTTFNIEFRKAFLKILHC
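Cells plated with tetracycline inducer and held overnight at 30 C; calcium dye loaded 30–90 min at room temperature; baseline taken, compound added and read 180 s; EC20 dopamine then added and read 180 s.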
D2 antagonist – HTS Assay for Allosteric Antagonists of the Human D2 Dopamine Receptor: Primary Screen for Antagonists. D(2) dopamine receptor (Homo sapiens), P14416. HEK293 TREx D2 cells, calcium flux, dopamine EC80. inhibition, % at 10 µM. 340,000 compounds, 2% hits; in the data active means inhibition above about 30%; inactive means below that, where a call was filed; further: 0% is about no effect
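Antagonism is scored as inhibition of an EC80 dopamine-evoked calcium signal in a force-coupled, tetracycline-inducible HEK293 T-REx D2 line, with compound present 180 s before agonist.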
D2 ag-1 – HTS Assay for Allosteric Agonists of the Human D2 Dopamine Receptor: Primary Screen for Agonists; activation, % at 2 µM; D(2) dopamine receptor (Homo sapiens), P14416; 340,000 compounds, 0.53% hits; HEK293 T-REx D2 cells, calcium flux agonist mode;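 active means activation over 3 SD above normal in the single-dose calcium agonist read, cut at about 30% in these data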; further: 0% is about no effect
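In this primary screen, compounds producing a positive calcium signal within 180 s of addition to tetracycline-induced, force-coupled HEK293 Trex D2 cells are flagged; cells are dye-loaded with a no-wash calcium kit beforehand.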
D2 PAM-2 – Beta-Arrestin HTS for Positive Allosteric Modulators of the Human D2 Dopamine Receptor: Potentiators | D(2) dopamine receptor (Homo sapiens), P14416 | DiscoveRx D2 beta-arrestin cells, luminescence, 90 min; 100% = 57 uM dopamine signal | potentiation, % (concentration not given with the values) | 360,000 compounds, 0.23% hits; in the data active means potentiation above about 50%; inconclusive means mostly about 30% to 49%
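D2 cells co-treated with compound plus 50 nM dopamine (EC20) for 90 min at 37 deg C to detect potentiation. Beta-arrestin recruitment was read as enzyme-fragment luminescence after 1 h at ambient temperature. Full response was set by 57 uM dopamine.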
D2 ag-2 – Beta-Arrestin HTS for Positive Allosteric Modulators of the Human D2 Dopamine Receptor: Agonists; D(2) dopamine receptor (Homo sapiens), P14416; activation, % (concentration not given with the values); DiscoveRx PathHunter D2 beta-arrestin, luminescence, 90 min; 100% = 57 uM dopamine signal; 360,000 compounds, 0.084% hits; in the data active means activation above about 40%; inconclusive means between about 15% and that limit
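Agonist mode: compounds alone added to overnight-plated D2 PathHunter cells for 90 min at 37 C, with 57 uM final dopamine (EC100) defining full response. Beta-arrestin recruitment detected by chemiluminescent reagent, read after 1 h at ambient temperature.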
Numbers without * were called inactive; ? = inconclusive; . = no result shown. Hits are enriched below; roughly 2.4% of the tested compounds scored in any of these assays.

SMILES | D2 PAM-1 | D2 antagonist | D2 ag-1 | D2 PAM-2 | D2 ag-2
CCc1nnc(NC(=O)c2ccc(COc3ccc(C)cc3)o2)s1 | 0.0 | 30.2* | 0.6 | -0.2 | -3.0
NC(N)=NCCCC(NC(=O)c1ccccc1)C(=O)Nc1ccc2ccccc2c1 (stereo not given) | -15.6 | 53.7* | 0.5 | -32.3 | -2.8
COc1ccc(CCC(C)NCc2ccccc2OC)cc1 (stereo not given) | -7.4 | -15.7 | 0.6 | -1.7 | -6.3
Cc1cccc(Nc2nnc(-c3ccc(C)c(S(=O)(=O)N4CCN(C)CC4)c3)c3ccccc23)c1 | 11.7 | . | -2.1 | . | .
OC(CN1CCN(c2ccccc2F)CC1)c1ccc(F)cc1 (stereo not given) | 9.8 | 1.5 | -0.1 | -9.4 | 9.0
CCOC(=O)C1=C(c2ccccc2)NC(SCC(=O)Nc2ccc(C)cc2)=C(C#N)C1c1ccco1 (stereo not given) | 13.5 | 54.9* | 0.8 | -7.3 | 0.4
CCC(=O)N1CCc2cc(CNC(=O)c3ccc(OC)cc3)ccc21 | -9.1 | . | -0.2 | . | .
COc1ccc(NC(=O)NNC(=O)CCc2ccc(O)c(O)c2)cc1OC | -8.9 | -7.9 | 39.0* | 2.4 | 8.9
CCOc1ccc(OCC(=O)Nc2c(C(=O)Nc3ccc(C)cc3)oc3ccccc23)cc1 | -0.8 | . | 0.9 | . | .
CC(=O)Nc1ccc(Nc2c3c4c(cccc4n(C)c2=O)C(=O)c2ccccc2-3)cc1 | 13.6 | 3.1 | 8.5 | -5.5 | -3.3
CC(C)Cn1c(N)c(C(=O)COC(=O)c2cccn2C)c(=O)n(C)c1=O | . | . | . | -0.9 | 2.6
CC(=O)N1c2ccc(S(=O)(=O)N3CCCC(C(=O)Nc4ccc(F)cc4)C3)cc2CC1C (stereo not given) | 11.9 | -5.6 | 1.8 | -5.7 | -0.7
O=S(=O)(CC(O)(c1ccccc1)c1ccccc1)CC(O)(c1ccccc1)c1ccccc1 | . | . | . | -1.2 | -0.7
Cc1c(O)ccc(NS(=O)(=O)c2ccccc2)c1C | 10.1 | 11.7 | -0.5 | -1.9 | -0.4
N/C(=N\OC(=O)c1ccccc1[N+](=O)[O-])c1cccnc1 | -2.4 | -4.7 | 0.7 | 108.2* | ?
O=c1c2nnn(-c3cccc(F)c3)c2ncn1Cc1ccccn1 | -19.4 | 33.9* | -0.1 | 1.6 | 1.0
COc1cc(Cl)c(CN2CCCC(CO)(Cc3ccccc3F)C2)cc1OC (stereo not given) | 1.4 | 1.4 | 1.2 | -12.6 | 2.8
COc1ccc(Cl)cc1NC(=O)C1CCN(c2ncnc3c2nc2n3CCCCC2)CC1 | 3.9 | . | -0.7 | . | .
CCOc1ccc(NC(=O)C2CCC(CNc3c(N4CCC(C)CC4)c(=O)c3=O)CC2)cc1 (stereo not given) | 4.3 | 30.5* | 0.0 | 5.6 | -3.3
O=[N+]([O-])c1nn(-c2ccc3c(c2)OCCO3)n(O)c1=NCc1ccc(F)cc1Cl | 2.1 | 6.5 | 0.1 | 6.7 | 2.5
Cc1sc2ncnc(NC3CCN(Cc4ccccc4)CC3)c2c1C | -20.4 | 68.0* | 0.6 | -16.8 | 0.9
c1ccc(-c2noc(CSc3nc4ccccc4o3)n2)cc1 | -4.8 | -3.3 | -0.7 | -7.4 | 0.6
CC1CCN(S(=O)(=O)c2ccc(NC(=O)CN3CCN(C)CC3)cc2)CC1 | 8.4 | 11.6 | 0.4 | -3.0 | -0.4
C=CCn1c(CNC(=O)c2ccccc2F)nnc1SCc1nc2ccccc2c(=O)[nH]1 | 37.8* | . | . | -30.8 | 13.2
CN1C(=O)c2ccc(NC(=O)c3c(C(=O)O)cccc3[N+](=O)[O-])cc2C1=O | 16.8 | 33.9* | 0.0 | -11.0 | -5.3
COC(=O)C/C=C/N(Cc1ccccc1OC)S(=O)(=O)CCl | . | . | . | -0.6 | -0.8
CS(=O)(=O)N1CCc2cc(C(=O)O)ccc21 | 30.6* | -0.3 | -0.8 | 0.5 | -1.3
Cc1ccc(CNC(=O)c2cc(-c3ccccc3C)nn2CC2CC(c3cccnc3)=NO2)cc1 (stereo not given) | . | . | . | -99.8 | 3.6
